From PubChem
An excerpt weighted towards active compounds, which were near 5.5% of everything screened.
RORgamma inh – inhibitors of mouse ROR gamma transcriptional activity; P51450; Drosophila S2 Gal4-RORgamma UAS-luciferase reporter, 20 h; Potency, µM (titrated, usually from 53.6 µM), for inactives: at the highest dose activity change, negative = inhibition, actives largely listed as inhibitors; hit rate 5.4% among 310,000; note: potency is the fitted concentration of half-maximal effect; % is set by controls: 0 for no effect and ±100 for the full control effect; nearly all actives have a fitted effect of over 60% in size
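ROR gamma transcriptional activity was tracked as Gal4-UAS luciferase output in stably transfected Drosophila Schneider cells, with compound added 1 hr before 700 uM copper sulfate induction and a 20 hr ambient-temperature incubation.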
MBNL1-CUG inh – MBNL1-poly(CUG) RNA binding inhibition; Potency, µM (titrated, usually from 57.5 µM), for inactives: at the top dose activity change, negative = inhibition, actives largely listed as inhibitors; Q9NR56; TR-FRET MBNL1-His/biotin-(CUG)12 binding, 665/545 ratio; hit rate 0.036% among 280,000; active = well fitted inhibition curve with a large enough effect in the signal ratio, with a control signal flat, not every such curve was filed as active; inconclusive = small, poorly fitted or top-dose-only effect, or effect the other way, or a change in a side signal; inactive = no such curve, though single readings can be large or run the other way; the % refers to the signal ratio; note: potency is the fitted concentration of half-maximal effect; % is set by controls: 0 for no effect and ±100 for the full control effect
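Compound titration spanned 92 nM–58 uM against the MBNL1-His/biotin-(CUG)12 complex. After 60 min at room temperature with 5 nM streptavidin-XL665 and 0.055 ng/ul terbium anti-His, ratiometric 665/545 nm emission (Ex 340 nm) normalized to controls.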
CtBP-E1A blk – inhibitors of CtBP/E1A interaction; AlphaScreen GST-E1A/His-CtBP binding, 1536-well; hits give low values; activity change, % (test concentration not listed); hit rate 0.49% among 340,000; in the data active = activity change below about -65%; inconclusive = mostly about -30% to -63%; note: % is set by controls: 0 for no effect and ±100 for the full control effect
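Steps: dispense buffer (Tris pH 8.0, NaCl 300 mM, TCEP 1 mM, BSA, Tween 20); add 5X protein mix (GST-E1A, His-CtBP, 125 nM each); pin 23 nL compound; 2 h at 37 °C, dark; add 5X beads (50 ug/mL); 1 h; read.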
Six1-Eya2 inh – Six1/Eya2 interaction inhibition. Q15475+O00167. AID 651725. hit rate 0.56% among 360,000. activity change, % (test concentration not listed). AlphaScreen GST-Six1/His-Eya2 binding, biochemical; hits give low values; in the data active = activity change below about -65%; inconclusive = mostly about -30% to -63%; note: % is set by controls: 0 for no effect and ±100 for the full control effect
Target sequence (O00167 whole entry, looked up): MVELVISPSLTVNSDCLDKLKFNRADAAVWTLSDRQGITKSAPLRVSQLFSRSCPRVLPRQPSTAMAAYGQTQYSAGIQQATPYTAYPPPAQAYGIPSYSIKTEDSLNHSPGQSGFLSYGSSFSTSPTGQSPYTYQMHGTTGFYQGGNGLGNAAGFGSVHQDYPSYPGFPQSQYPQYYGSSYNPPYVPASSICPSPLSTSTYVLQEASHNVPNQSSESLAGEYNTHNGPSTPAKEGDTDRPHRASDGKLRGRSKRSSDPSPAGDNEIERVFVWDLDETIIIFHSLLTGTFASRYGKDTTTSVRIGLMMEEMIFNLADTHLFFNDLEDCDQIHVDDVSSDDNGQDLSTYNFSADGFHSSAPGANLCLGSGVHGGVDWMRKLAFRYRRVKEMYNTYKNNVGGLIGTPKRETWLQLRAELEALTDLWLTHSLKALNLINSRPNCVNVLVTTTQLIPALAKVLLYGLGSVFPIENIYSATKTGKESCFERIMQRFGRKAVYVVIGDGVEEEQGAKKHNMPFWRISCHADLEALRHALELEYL
Target sequence (Q15475 whole entry, looked up): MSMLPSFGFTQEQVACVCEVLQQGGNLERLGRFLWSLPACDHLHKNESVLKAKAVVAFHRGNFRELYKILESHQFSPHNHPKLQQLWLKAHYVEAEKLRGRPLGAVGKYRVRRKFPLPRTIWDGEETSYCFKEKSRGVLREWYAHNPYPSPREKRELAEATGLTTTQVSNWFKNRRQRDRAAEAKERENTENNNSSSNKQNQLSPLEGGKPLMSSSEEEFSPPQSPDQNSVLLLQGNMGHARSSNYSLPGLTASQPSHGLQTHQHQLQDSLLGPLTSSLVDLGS
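AlphaScreen luminescence read after one hour at 37 °C in darkness. Pin-transferred compounds met GST-Six1 and His-Eya2 protein (5X stock 250 nM/500 nM) plus glutathione donor and Ni-chelate acceptor beads (5X, 50 ug/mL).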
CBFb-RUNX1 inh – inhibitors of human CBF-beta and RUNX1 interaction. Q01196+Q13951. AID 1477. AlphaScreen CBFb-His/RUNX1-biotin binding, biochemical. Potency, µM (titrated, usually from 59.8 µM), for inactives: top-dose activity, negative = inhibition, hits mostly inhibitors. 230,000 tested, under 10 active; note: % of control where 0% means no effect
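CBF-beta (His) and RUNX1 (biotin), 30 nM each; 20 min preassociation; + compound, 15 min; + beads 50 ng each (Ni, streptavidin), 90 min; RT; AlphaScreen read.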
Gal4-VP16 FLuc – counter-screen for ROR gamma inhibitors: Gal4-VP16 reporter | Drosophila S2 Gal4-VP16 UAS-luciferase, luminescence, 20 h | Potency, µM (top dose mostly 53.6 µM), for the others: at the highest dose activity, negative = inhibition, actives largely listed as inhibitors | hit rate 3.5% among 310,000 | AID 2546;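 note: Gal4-VP16 expression switched on by copper sulfate through the metallothionein promoter; potency is the fitted concentration of half-maximal effect; % is set by controls: 0 for no effect and ±100 for the full control effect; nearly all actives have a fitted effect of over 50% in size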
* hit, by the source's call; [ ] = dose if it differs, or a comment. Unless noted, calls come from the whole dose curve; as a rule, active = well fitted curve in the direction sought with a large enough effect; inconclusive = small, poorly fitted or top-dose-only effect, or another doubt; inactive = no such curve, though single readings can be large; an effect the other way counts as inactive or inconclusive.

How did CCSC(=S)c1c(C)[nH]n(-c2ccccc2)c1=O do in these assays?
RORgamma inh: 0.355µM*; CtBP-E1A blk: -2.6; Six1-Eya2 inh: -1.0; CBFb-RUNX1 inh: -8.1%; Gal4-VP16 FLuc: 1.12µM*

How did COc1cc2c(cc1OC)CN(c1nc(CN3CCOCC3)nc3sc4c(c13)CCCC4)CC2 do in these assays?
RORgamma inh: 14.1µM*; MBNL1-CUG inh: -8.4%; CtBP-E1A blk: -21.1; Six1-Eya2 inh: -26.0; CBFb-RUNX1 inh: inconclusive; Gal4-VP16 FLuc: inconclusive

How did Cc1cccc(C(=O)Nc2ccc(C(=O)/C=C/c3cccnc3)cc2)c1 do in these assays?
RORgamma inh: 27.7%[10 µM]; CtBP-E1A blk: 3.2; Six1-Eya2 inh: 10.0; CBFb-RUNX1 inh: -16.0%; Gal4-VP16 FLuc: inconclusive

Results for C/C(=N\Nc1nc(C)cc(-c2ccccc2)n1)c1ccccc1 ?
RORgamma inh: 3.55µM*; MBNL1-CUG inh: 2.7%; CtBP-E1A blk: 6.1; Six1-Eya2 inh: 15.4; Gal4-VP16 FLuc: 5.01µM*

How did C=CCn1c(O)c(C2=c3ccccc3=NC2=O)c2ccccc21 do in these assays?
RORgamma inh: 4.47µM*; MBNL1-CUG inh: 3.2%; CtBP-E1A blk: -6.9; Six1-Eya2 inh: -8.3; Gal4-VP16 FLuc: 3.98µM*

Results for CCOc1ccccc1CNC(=O)C1CCN(c2nnc(C)c3c(C)n(-c4ccc(C)cc4)nc23)CC1 ?
RORgamma inh: 12.6µM*; MBNL1-CUG inh: 5.8%; CtBP-E1A blk: 0.8; Six1-Eya2 inh: -5.5; Gal4-VP16 FLuc: 17.8µM*

How did CCC(C(=O)Nc1cc(C)nn1-c1nc(C)cc(C)n1)c1ccccc1 (centres undefined) do in these assays?
RORgamma inh: -16.9%; MBNL1-CUG inh: -17.3%; CtBP-E1A blk: -3.5; Six1-Eya2 inh: -2.2; CBFb-RUNX1 inh: -3.1%; Gal4-VP16 FLuc: -18.0%

What do the screens show for `O=S(=O)(/N=S1\CC=CCN1S(=O)(=O)c1ccccc1)c1ccccc1` (centres undefined)?
CtBP-E1A blk: 5.3; Six1-Eya2 inh: 7.0

How did Cc1ccccc1NC1=NC(=S)N(c2ccccc2)C12CCOC(C)(C)C2 (centres undefined) do in these assays?
RORgamma inh: 6.31µM*; MBNL1-CUG inh: -4.9%; CtBP-E1A blk: -0.2; Six1-Eya2 inh: 8.4; CBFb-RUNX1 inh: -3.2%; Gal4-VP16 FLuc: 17.8µM*

What do the screens show for `S=c1[nH]nc(-c2ccccc2)n1/N=C/c1cccc(Cl)c1`?
RORgamma inh: 5.62µM*; MBNL1-CUG inh: 1.7%; CtBP-E1A blk: -4.8; Six1-Eya2 inh: -14.6; Gal4-VP16 FLuc: 4.47µM*

Results for c1ccc2oc(-c3csc(NCC4CCCO4)n3)cc2c1 (centres undefined) ?
RORgamma inh: 7.94µM*; MBNL1-CUG inh: 9.4%; CtBP-E1A blk: 1.1; Six1-Eya2 inh: -6.6; CBFb-RUNX1 inh: 0.6%; Gal4-VP16 FLuc: inconclusive

Results for CCOc1ccc(/C=C/C2=CC(C)(C)NC(=S)N2)cc1 ?
RORgamma inh: 0.708µM*; MBNL1-CUG inh: 6.1%; CtBP-E1A blk: -9.6; Six1-Eya2 inh: -4.2; CBFb-RUNX1 inh: -15.5%; Gal4-VP16 FLuc: 2.24µM*

How did CCOc1ccc(C(=O)Nc2cccc3cccnc23)cc1 do in these assays?
RORgamma inh: -22.3%; MBNL1-CUG inh: 0.3%; CtBP-E1A blk: -0.3; Six1-Eya2 inh: -4.2; Gal4-VP16 FLuc: 13.1%

What do the screens show for `COc1cc(-c2cnc3c(NC(C)=O)cc(-c4cccc(C(=O)NCCO)c4)cn23)cc(OC)c1OC`?
CtBP-E1A blk: -6.9; Six1-Eya2 inh: -10.7

What do the screens show for `S=c1[nH]nc(-c2ccccc2)c2ccccc12`?
RORgamma inh: 7.08µM*; MBNL1-CUG inh: 28.4%; CtBP-E1A blk: -6.2; Six1-Eya2 inh: -9.1; CBFb-RUNX1 inh: -3.9%; Gal4-VP16 FLuc: 11.2µM*

What do the screens show for `CS/C(N)=N/N=C/c1cc(C)ccc1O`?
RORgamma inh: 0.316µM*; MBNL1-CUG inh: 1.9%; CtBP-E1A blk: -19.7; Six1-Eya2 inh: -4.2; CBFb-RUNX1 inh: 1.3%; Gal4-VP16 FLuc: 5.01µM*

What do the screens show for `S=c1[nH]nc(-c2ccccn2)n1/N=C/c1ccccc1`?
RORgamma inh: inconclusive; MBNL1-CUG inh: -0.4%; CtBP-E1A blk: -4.1; Six1-Eya2 inh: inconclusive; CBFb-RUNX1 inh: inconclusive; Gal4-VP16 FLuc: -3.2%

What do the screens show for `O=C(c1ccc(=O)[nH]c1)N1CCN(S(=O)(=O)c2ccccc2)CC1`?
RORgamma inh: 6.1%; MBNL1-CUG inh: -7.5%; CtBP-E1A blk: 6.3; Six1-Eya2 inh: 2.9; Gal4-VP16 FLuc: 9.9%

Results for O=NNc1nc2ccccc2n1Cc1ccccc1 ?
RORgamma inh: 1.78µM*; MBNL1-CUG inh: 18.6%; CtBP-E1A blk: inconclusive; Six1-Eya2 inh: -22.3; Gal4-VP16 FLuc: 2.82µM*

How did C=C(C)/C=N/NC(=S)Nc1ccc(S(=O)(=O)N2CCOCC2)cc1 do in these assays?
RORgamma inh: inconclusive; MBNL1-CUG inh: 18.4%; CtBP-E1A blk: -17.5; Six1-Eya2 inh: -1.3; CBFb-RUNX1 inh: -6.6%; Gal4-VP16 FLuc: inconclusive

What do the screens show for `COc1ccccc1C(CCNCc1ccc(N(C)C)cc1)c1ccc(OC(C)C)cc1` (centres undefined)?
RORgamma inh: inconclusive; MBNL1-CUG inh: -4.0%; Six1-Eya2 inh: -84.1*; Gal4-VP16 FLuc: -14.6%

What do the screens show for `S=C1NC[C@H](CC2CCCCC2)N1CCCCC1CCCCC1`?
RORgamma inh: 1.12µM*; MBNL1-CUG inh: 0.9%; CtBP-E1A blk: 3.8; Six1-Eya2 inh: 4.1; CBFb-RUNX1 inh: 8.9%; Gal4-VP16 FLuc: 3.16µM*

What do the screens show for `CCOc1ccc(Oc2cc(NC(=O)c3ccco3)cc([N+](=O)[O-])c2)cc1`?
RORgamma inh: inconclusive; MBNL1-CUG inh: 15.8%; CtBP-E1A blk: 5.9; Six1-Eya2 inh: -0.3; CBFb-RUNX1 inh: -7.8%; Gal4-VP16 FLuc: inconclusive

Results for CN(NS(C)(=O)=O)c1ncc(C(F)(F)F)cc1Cl ?
RORgamma inh: 11.2µM*; CtBP-E1A blk: inconclusive; Six1-Eya2 inh: inconclusive; CBFb-RUNX1 inh: 24.0%; Gal4-VP16 FLuc: inconclusive

Results for O=C(Nc1ncnc2sc3c(c12)CCCC3)c1ccncc1 ?
RORgamma inh: inconclusive; MBNL1-CUG inh: -9.7%; CtBP-E1A blk: 4.2; Six1-Eya2 inh: 8.9; CBFb-RUNX1 inh: 1.4%; Gal4-VP16 FLuc: 11.2µM*

What do the screens show for `Cn1ncc(Cl)c1C(=O)NNC(=O)Nc1cccc2ccccc12`?
RORgamma inh: 26.1%; MBNL1-CUG inh: 13.4%; CtBP-E1A blk: -1.2; Six1-Eya2 inh: 1.2; Gal4-VP16 FLuc: -7.0%
